# Assay outcomes (PubChem BioAssay)
# Pf Dd2 growth = qHTS Primary assay for Inhibitors of Plasmodium falciparum Dd2 growth in vitro | P. falciparum Dd2 growth, SYBR Green, 72 h | Potency, µM (titrated, usually from 28.9 µM), inactives show at the top dose activity, negative = inhibition, actives largely listed as inhibitors | 4.3% of 120,000 active; active = well fitted inhibition curve with a large enough effect;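 note: plate controls were DMSO vehicle for no effect and reference drug for full effect; nearly all actives have a fitted effect of over 65% in size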
#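 Infected erythrocytes (Dd2, 0.3% parasitemia, 2.5% hematocrit final) are added to compound in RPMI-1640/Albumax II medium, grown 72 h at 37C in low oxygen, then lysed with saponin/Triton-X containing SYBR Green and read by fluorescence.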
# Numbers without * were called inactive; i = inactive; [ ] = remark or other dose. The entries come from a sample that favours hits as a whole. Potency is the fitted concentration of half-maximal effect.
SMILES,Pf Dd2 growth
CCCN(CCC)C(=O)CC1=CSC2=NC(CC)=C(C(=O)OC)C(c3cccc(F)c3)N12 (stereo unspecified),2.24µM*
O=C(NC1CC1)c1ccc2nnc(-c3ccc(Cl)cc3)n2c1,7.1%
CC(C)NC(=O)N1CC2ON=C(C(=O)NCc3ccc(F)cc3)C2C1 (stereo unspecified),11.4%
CC(C)(O)CCc1cccc(C(=O)N2CC=C(c3ccc(F)cc3)CC2)c1,-0.2%
Cc1ccc(C)c(S(=O)(=O)c2nnn3c2nc(Nc2ccc(C)c(C)c2)c2ccccc23)c1,27.9%
CCCS(=O)(=O)N1CC(c2noc(C3CCCN3CC3CC3)n2)C1 (stereo unspecified),-16.3%
COc1ccc(-c2nnc(C[C@@H]3C[C@@H](C(C)C)[C@H](CN4CCN(CCO)CC4)C=C3C)o2)cc1,-33.2%
COc1cc(CNC2CCCCCCC2)ccc1OCC(O)CN1CCSCC1 (stereo unspecified),8.91µM*
CCOC(=O)C1=C(C)N=C2SC=C(CC(=O)Nc3ccc(OC)cc3)N2C1c1ccccc1F (stereo unspecified),4.47µM*
Cc1ccc(CC(=O)Nc2ccc(-c3nnc4n3CCCC4)cc2)cc1,i
CCOC(=O)c1c(C)oc2ncnc(N3CCN(c4cccc(Cl)c4)CC3)c12,2.0%
O=c1c(S(=O)(=O)c2ccc(Cl)cc2)cn(Cc2ccc(F)cc2)c2ccc(F)cc12,11.2µM*
Cc1[nH]c2ccccc2c1C(=O)C(=O)NC1CC(=O)N(c2cccc(F)c2)C1 (stereo unspecified),i
Clc1ccc(Nc2nc(-c3ccccc3)c3cc(Cl)ccc3n2)cc1,i
O=C(Cc1ccsc1)N1CCCC1c1nc(C2CCOCC2)no1 (stereo unspecified),11.9%
c1ccc(CN2CCC[C@H]2c2nc(-c3ccnc(N4CCOCC4)c3)no2)cc1,12.6µM*
Cc1cc(C)n(C(C)CNC(=O)c2cccc(CCC(C)(C)O)c2)n1 (stereo unspecified),13.7%
COc1ccc(NC(=O)Cn2cccc2-c2nc(-c3ccc4c(c3)OCO4)no2)cc1OC,-23.7%
COc1ccc(-c2onc(C)c2C)cc1S(=O)(=O)NC1CCC(C)CC1 (stereo unspecified),-9.2%
Cc1ccc(CCNC(=O)c2ccc3c(c2)N(Cc2cccc(F)c2)C(=O)c2ccccc2S3)cc1,2.4%
CCc1cccc(-n2c(=O)c3cccnc3n2CC(=O)Nc2c(C)cc(C)cc2C)c1,-3.8%
O=C1CC(c2nc(-c3cn4ccccc4n3)no2)CN1Cc1cccnc1 (stereo unspecified),-10.8%
COc1ccc(CNc2nc(-c3ccco3)nn2C(=O)CC(C)C)cc1,8.8%
COc1ccc(Cl)cc1NC(=O)c1cc(=O)c2cc(C)cc(C)c2o1,i
COCCNC(=O)CCCn1c(SCC(=O)c2ccc(F)cc2)nc2c(sc3ccccc32)c1=O,-13.8%
SMILES,Pf Dd2 growth
Cc1cccc(OCC(=O)Nc2ccc(S(=O)(=O)N(Cc3ccccc3)c3ccccc3)cc2)c1,63.2%
CCS(=O)(=O)N1CCc2cc(C(=O)NCCc3ccc(OC)c(OC)c3)ccc21,20.7%
Cc1nn(-c2ccc(F)cc2)c(Oc2ccccc2)c1CCC(=O)N(C)C(C)C,-23.4%
COc1cccc(NC(=O)C2CCCN(Cc3cccnc3)CCC(=O)NCC2)c1 (stereo unspecified),-19.8%
CCn1nccc1C(=O)N1CCC2(CC1)CC(OCC1CC1)CCO2 (stereo unspecified),-8.8%
COc1ccc(C(=O)Nc2cc3c(cc2C(=O)c2ccccc2Cl)OCCO3)cc1,22.6%
CCCCS(=O)(=O)c1nc(-c2ccc(Br)cc2)cc(-c2ccccc2)c1C#N,5.01µM*
CN1CCC(NC(=O)c2cccc3c2CCN3C(=O)C2CC2)CC1,-15.7%
CCN1c2cc(C(=O)NCc3ccccc3F)ccc2C(=O)N2CCCCCC21 (stereo unspecified),-18.8%
COc1ccc(-c2nn(-c3ccccc3)cc2CN2CCC(F)CC2)c(F)c1,11.2µM*
Cc1noc(C)c1-c1cc(-c2cnn(C)c2)cn2cncc12,-8.8%[44.1 µM]
Cc1cn2nc(C(=O)N3CCCC3)cc2c(N(C)Cc2ccccc2)n1,-4.3%
O=S(=O)(NC[C@H]1O[C@@H](CO)[C@@H](O)[C@H]1N1CCOCC1)c1ccc(Cl)cc1,34.9%
O=C1Nc2ccccc2CC12CN([S+](=O)([O-])c1cccc(C(F)(F)F)c1)C2,5.1%
CN(C)S(=O)(=O)CCCN1CC[C@@H](NC(=O)c2ccccn2)[C@H](O)C1,8.2%
O=c1cc(CSc2ncn[nH]2)[nH]c2c(Cl)cccc12,74.4%
COc1cccc(CNC(=O)Cn2c(N3CCc4ccccc4C3)nc(C)cc2=O)c1,-20.0%
O=C1NCCC[C@@H]1NC(=O)[C@H]1CN(C(=O)NC2CCCCC2)CCN1S(=O)(=O)c1ccc(F)cc1,30.5%
Cc1ccc(C(=O)/C=C/c2cn(CC(O)CN3CCc4ccccc43)c3ccccc23)cc1 (stereo unspecified),5.62µM*
Cc1ccc(OCCC2CCN(C(=O)Nc3cccc(C)c3)C2)cc1 (stereo unspecified),i
CCC(CNc1nc(CCN)nc2ccccc12)N1CCN(C)CC1 (stereo unspecified),-6.1%
CN(C(=O)Cc1ccc(F)cc1)C1CCCc2ccccc21 (stereo unspecified),15.8µM*
Cc1noc(C)c1-c1cc2cc(CN(C)C)oc2c(Nc2ccncn2)n1,i
Cc1nnc(N2CCC(C(=O)NC3CCCCC3)CC2)c2nn(-c3ccccc3)c(C)c12,42.2%
Cc1cc(C)cc(NC(=O)C2CCCN2S(=O)(=O)c2cccc3nsnc23)c1 (stereo unspecified),3.16µM*
SMILES,Pf Dd2 growth
COc1ccc(CN2CCc3nc(C(=O)Nc4ccc(Cl)cc4)oc3CC2)cn1,2.51µM*
CC(NC(=O)CSc1n[nH]c(-c2ccccc2Cl)n1)c1nc2ccccc2[nH]1 (stereo unspecified),38.0%
O=C(c1cccs1)N1CCC(c2nc(-c3ccccc3)no2)C1 (stereo unspecified),i[5.79 µM]
CCOc1ccc(C(O)Cn2ccn3nc(-c4ccccc4C)cc3c2=O)cc1 (stereo unspecified),12.6µM*
Cc1nc(CN2Cc3nc(Nc4ccc(C(F)(F)F)cc4)ccc3OCC2=O)cs1,11.2µM*
COc1ccc(-c2ccccc2NC(=O)C2CCCN(CC=C(C)C)C2)cc1 (stereo unspecified),7.94µM*
COc1cccc(CC2(CO)CCCN(C(=O)c3cn4ccsc4n3)C2)c1 (stereo unspecified),-21.1%
CCc1ccc(Oc2c(C(F)(F)F)oc3c(CN4CCN(CC)CC4)c(O)ccc3c2=O)cc1,0.1µM*
O=C(CSc1ccccc1)N1CCc2nc3cc(-c4ccccc4)[nH]n3c(=O)c2C1,i[5.79 µM]
COCc1cc(C)nc2sc3c(c12)NC(c1ccccc1C(=O)O)N(c1ccc(OC)cc1)C3=O (stereo unspecified),i
CN(C)CCN(C)Cc1cn(Cc2ccccc2)nc1-c1ccc2c(c1)OCO2,10µM*
COc1ccc(OC)c(NC(=O)Cn2cc(C(=O)c3ccc(Cl)cc3)c(=O)c3cc(OC)ccc32)c1,8.91µM*
O=C(c1cccc(O)c1)N1CCCC(CCc2cccc(C(F)(F)F)c2)C1 (stereo unspecified),i
Cc1cccc(C(=O)NCC(=O)OCc2cc(=O)n3nc(C4CCCCC4)sc3n2)c1,10.6%
